Laboratory results taken from PubChem BioAssay.
Calls of active or inactive are those of the source. Unless noted, how the calls were made is not given here.

What was measured:
[1] = test system: Wnt5a (protein binding on small-molecule microarray); experiment: Wnt5a binders on small-molecule microarray, primary screen, biophysical, 635/667 nm fluorescence (AID 1142); details: 635 nm fluorescence, higher = more signal;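 further: fluorescence read at 667 nm with signal to noise per printed feature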
[2] = cell viability in Huh7 cells, primary screen, cytotoxicity control for HCV replication inhibitor project, CellTiter-Glo luminescence, basal, 48 h (AID 1143); details: Huh7 HCV replicon, higher = more signal, called active from +8 up or from −8 down;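 further: Huh7 hepatoma cells carrying a hepatitis C replication reporter with no stimulus; test concentration not given here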
[3] = P. aeruginosa biofilm formation inhibitors, primary screen, PAO1 strain, BacTiter-Glo luminescence, LB-PBS (AID 1144); details: 12 h, higher = more signal
[4] = CREB reporter modulators without forskolin, primary screen, cell-based, PC12, CRE-LacZ reporter, unstimulated (AID 1145); details: no forskolin, luminescence, 4.5 h, higher = more signal, called active from +8 up or from −8 down
[5] = CREB reporter modulators under forskolin, primary screen, cell-based, PC12, CRE-LacZ reporter, forskolin-stimulated (AID 1146); details: luminescence, 4.5 h, higher = more signal, called active from +8 up or from −8 down;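 further: PC12 cells with 6xCRE LacZ reporter stimulated by forskolin 10 µM; beta-galactosidase reporter signal reflecting CREB driven transcription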
[6] = target: Streptavidin (Streptomyces avidinii) (UniProt P22629); experiment: streptavidin binders on small-molecule microarray, primary screen, artefact control for SMM compound annotation, biophysical, 635/667 nm fluorescence (AID 1147); details: streptavidin binding, higher = more signal;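 further: signal reflects streptavidin binding to arrayed compounds as a control protein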
[7] = small-molecule binders of probe aInhba, primary screen, biochemical, small-molecule microarray, 635/667 nm fluorescence (AID 1148); details: higher = more signal;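 further: score merges 667nm spot fluorescence with signal-to-noise for antibody binding to printed compounds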
Torsin-1A (Homo sapiens) [8] = target: Torsin-1A (Homo sapiens) (UniProt O14656); experiment: torsin A binders from cell lysate, primary screen, small-molecule microarray, wild-type, 635/667 nm (AID 1149); details: COS7 hTOR1A-WT lysate, 635 nm fluorescence, higher = more signal
Torsin-1A (Homo sapiens) [9] = target: Torsin-1A (Homo sapiens) (UniProt O14656); experiment: small-molecule binders of mutant TOR1A in lysate, primary screen, cell lysate, small-molecule microarray, COS7 lysate, 635/667 nm fluorescence (AID 1150); details: COS7 hTOR1A mutant lysate, 635 nm fluorescence, higher = more signal;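 further: score pools 667 nm emission and signal to noise measuring lysate protein binding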
[10] = test system: Sonic hedgehog protein (Shh); experiment: small-molecule binders of Shh protein, primary screen, biochemical, small-molecule microarray, 635/667 nm fluorescence (AID 1151); details: small-molecule microarray binding, 635 nm fluorescence; higher = more signal;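 further: Shh protein binding to compounds spotted on small-molecule microarray slides; score combines spot fluorescence intensity with signal-to-noise across triplicate slides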

Chain of Torsin-1A (Homo sapiens) (O14656 whole entry, looked up): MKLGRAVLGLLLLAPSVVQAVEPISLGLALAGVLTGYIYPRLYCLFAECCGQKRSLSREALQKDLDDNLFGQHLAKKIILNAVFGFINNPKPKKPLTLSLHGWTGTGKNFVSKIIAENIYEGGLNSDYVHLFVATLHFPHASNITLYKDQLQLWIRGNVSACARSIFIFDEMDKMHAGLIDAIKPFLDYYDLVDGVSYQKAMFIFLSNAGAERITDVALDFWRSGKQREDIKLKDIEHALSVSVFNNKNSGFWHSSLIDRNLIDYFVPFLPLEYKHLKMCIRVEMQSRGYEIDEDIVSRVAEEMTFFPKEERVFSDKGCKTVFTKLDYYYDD
Chain of Streptavidin (Streptomyces avidinii) (P22629 whole entry, looked up): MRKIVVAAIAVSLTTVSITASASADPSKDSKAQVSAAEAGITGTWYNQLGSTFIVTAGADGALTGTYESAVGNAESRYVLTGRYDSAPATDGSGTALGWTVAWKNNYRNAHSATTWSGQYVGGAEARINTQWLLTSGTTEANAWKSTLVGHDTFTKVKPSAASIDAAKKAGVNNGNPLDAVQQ

| SMILES | composite z-score [1] | z-score [2] | z-score [3] | z-score [4] | z-score [5] | composite z-score [6] | composite z-score [7] | composite z-score (Torsin-1A (Homo sapiens) [8]) | composite z-score (Torsin-1A (Homo sapiens) [9]) | composite z-score [10] |
| --- | --- | --- | --- | --- | --- | --- | --- | --- | --- | --- |
| CC(=O)N1Cc2ccccc2C[C@@]2(N=C(c3ccc(OCCCO)cc3)O[C@H]2c2ccccc2)C1=O | 0.604 | -4.03 (inactive) | -0.519 (inactive) | 1.53 (inactive) | -0.634 (inactive) | 0.326 | 0.482 | 0.513 | 1.17 | 1.69 |
| COCCOC(=O)N1C(=O)[C@@]2(c3cc(C#Cc4ccc(OC)cc4)ccc31)[C@H](c1ccc(O)cc1)N1[C@H](c3ccccc3)[C@H](c3ccccc3)OC(=O)[C@H]1[C@@H]2C(=O)N1CCN(c2ncccn2)CC1 | -0.0114 | -0.949 (inactive) | -0.166 (inactive) | -0.114 (inactive) | 0.75 (inactive) | 0.0875 | 0.199 | 0.487 | 0.651 | 0.982 |
| [N-]=[N+]=Nc1ccccc1C[C@]1(C(=O)N2CCCCC2)N=C(c2ccc(OCCCO)cc2)O[C@H]1c1ccccc1N=[N+]=[N-] | 0.316 | -3.99 (inactive) | -0.546 (inactive) | 0.722 (inactive) | -1.69 (inactive) | 1.04 | 0.622 | 0.656 | 0.951 | 0.364 |
| COC(=O)[C@@]1(Cc2ccc(OC)cc2)[C@H]2c3cc(C(=O)N4CCCC4)n(CCc4ccccn4)c3C[C@H]2CN1C(=O)c1ccccc1 | -0.249 | -0.784 (inactive) | -0.304 (inactive) | 0.201 (inactive) | 0.404 (inactive) | 0.698 | -0.0332 | -0.166 | 1.1 | 0.429 |
| C=CCC(OC(C)=O)[C@@H]1[C@@H](N(Cc2ccc(-c3cccc(C(F)(F)F)c3)o2)C(=O)c2ccc(C)cc2)c2cc(OCCCO)ccc2N1C(=O)c1ccc2ccccc2n1 (stereo not given in full) | 0.0861 | 0.0775 (inactive) | -0.293 (inactive) | 0.395 (inactive) | -0.0797 (inactive) | 0.256 | -0.151 | -0.138 | 0.114 | 0.978 |
| Cn1c2c(c3ccccc31)C(=O)C1NC2C=CC1(C)C(=O)OCc1ccccc1 (stereo not given) | -0.348 | -0.171 (inactive) | 0.908 (inactive) | 1.39 (inactive) | 0.716 (inactive) | 0.298 | 0.0442 | -0.327 | 0.285 | -0.699 |
| COCCOC(=O)N1C(=O)[C@@]2(c3ccccc31)[C@H](C(=O)N1CCCCCCC1)[C@H]1C(=O)O[C@H](c3ccccc3)[C@H](c3ccccc3)N1[C@@H]2c1ccccc1OCCO | 1.09 | -2.56 (inactive) | -0.699 (inactive) | 0.0384 (inactive) | 0.207 (inactive) | 2.79 | 1.76 | 1.27 | 1.76 | 1.3 |
| Cc1ccc(S[C@]2(C(=O)NCCCN(C)C)CC(=O)N(C(C)C)[C@@H]2c2ccc(CO)cc2I)cc1 | -0.331 | -2.21 (inactive) | -0.985 (inactive) | -0.114 (inactive) | 0.561 (inactive) | -0.199 | -0.0986 | -1.59 | -0.729 | 0.0632 |
| Cc1ccc(S[C@]2(C(=O)NCCCN(C)C)CC(=O)N(Cc3ccccc3)[C@@H]2c2ccc(CO)cc2)cc1 | -0.2 | -0.533 (inactive) | 0.294 (inactive) | -0.232 (inactive) | 0.529 (inactive) | -0.689 | -0.0494 | -0.883 | -0.623 | -1.02 |
| C=C(CCCC)C(=O)CC[C@@H](OC(=O)c1ccccc1-c1ccccc1C(=O)O)c1ccc(CO)o1 | 0.233 | 0.0462 (inactive) | -0.0968 (inactive) | -0.219 (inactive) | 0.432 (inactive) | -0.3 | 0.181 | 1.29 | 0.854 | 1.08 |
| COc1ccc([Si](C)(C)[C@@H]2[C@@H](CCO)O[C@]3(C(=O)N(Cc4cccc(N(C=O)c5ccccc5)c4)c4ccccc43)[C@H]2C)cc1 | -0.0398 | -7.17 (inactive) | 0.465 (inactive) | 7.39 (inactive) | -0.671 (inactive) | 0.156 | 0.0543 | 0.0905 | -0.004 | 0.98 |
| COC(=O)[C@@]1(Cc2ccc(F)cc2)[C@H]2c3cc(C(=O)N4CCCC4)n(CCc4ccc(OC)c(Br)c4)c3C[C@H]2CN1C(=O)c1ccccc1 | 0.375 | -3.82 (inactive) | 0.839 (inactive) | 0.0109 (inactive) | -1.14 (inactive) | 2.46 | 0.431 | 0.17 | 0.858 | -0.328 |
| C=C(COC)C(=O)CC[C@H](OC(=O)c1cccnc1)c1ccccc1OCCO | 0.112 | -2.22 (inactive) | -0.201 (inactive) | 5.43 (inactive) | 9.65 (active) | 0.279 | 0.0705 | 0.519 | 0.698 | 1.63 |
